Measured values reported in PubChem BioAssay (NCATS).
Inconclusive results are not listed. Where a call stands in place of a potency, no number is given. A number with no mark means an inactive call. Active and inactive are the calls of the source. Calls follow the shape of the dose curve; as a rule, active = well fitted inhibition curve with a large enough effect; inconclusive = small, poorly fitted or top-dose-only effect; inactive = no such curve, though single readings can be large or run the other way.

Assay: BET inhibitor-based combinations targeting novel dependencies in MECOM-rearranged (r) AML: OCI-AML3 cell line (AID 2202232); also: nearly all actives have a fitted effect of over 35% in size
Details: CellTiter-Glo luminescence, 48 h; Potency: OCI-AML3 viability; series mostly up to 46 µM
Summary of the method: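 500 cells/well; 11-pt dose curve; 48 h, standard incubator; CellTiter-Glo luminescence after 15 min RT; DMSO/empty-well normalization; AUC plus Z-AUC (mean-centered within each line).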
Potency is read from the fitted curve at half-maximal effect.

Row | Structure (SMILES) | Potency | viability (% of control)
1 | COc1cc(NC(=O)c2ccc(-c3ccc(Cl)cc3)o2)cc(OC)c1 | inactive | –
2 | Cc1cn([C@@H]2C[C@@H](O)[C@H](CO)O2)c(=O)[nH]c1=O | inactive | –
3 | Nc1nc2c(c(=O)[nH]1)N(C=O)[C@H](CNc1ccc(C(=O)N[C@@H](CCC(=O)O)C(=O)O)cc1)CN2 | inactive | –
4 | OC[C@@H](O)[C@@H](O)[C@H](O)[C@@H](O)CO | inactive | –
5 | O=C(O)C(O)Cc1ccc(O)c(O)c1 (stereo not given) | inactive | –
6 | CNC(=O)Nc1ccc(-c2nc(N3CC4CCC(C3)O4)c3cnn(C4CCC5(CC4)OCCO5)c3n2)cc1 | 105 nM (active) | –
7 | Cc1cccc(-c2nn(C(=S)Nc3ccccc3)cc2-c2ccnc3ccccc23)n1 | inactive | –
8 | CC(C)(C)COc1ccc(-n2cc(C(=O)O)cn2)cc1C#N | 10500 nM (active) | –
9 | C1CCC(C(CC2CCCCN2)C2CCCCC2)CC1 (stereo not given) | 6610 nM (active) | –
10 | CC(C)C(C)C=CC(C)C1CCC2C3=CC=C4CC(O)CCC4(C)C3CCC21C (stereo not given) | inactive | –
11 | CO[C@@H]1[C@@H](OC(N)=O)[C@@H](O)[C@H](Oc2ccc3c(O)c(NC(=O)c4ccc(O)c(CC=C(C)C)c4)c(=O)oc3c2C)OC1(C)C | inactive | –
12 | CCN1CCN(CC(=O)Nc2ccc(-c3cccc4c(=O)cc(N5CCOCC5)oc34)c3sc4ccccc4c23)CC1 | 2570 nM (active) | –
13 | COc1cccc2c1C(=O)c1c(O)c3c(c(O)c1C2=O)C[C@@](O)(C(=O)CO)C[C@@H]3O[C@H]1C[C@H](N)[C@H](O)[C@H](C)O1 | 46.8 nM (active) | –
14 | Cn1cc(C2=C(c3c4n(c5ccccc35)CCC(CN)C4)C(=O)NC2=O)c2ccccc21 (stereo not given) | – | 88.4% [at 8.46 µM]
15 | COCCCN1CCC(NC(=O)c2cc(Cl)c(N)c3c2OCC3)CC1 | inactive | –
16 | c1ccc2c(-c3cnn4cc(-c5ccc(N6CCNCC6)cc5)cnc34)ccnc2c1 | 2950 nM (active) | –
17 | CC(C)(F)C[C@H](N[C@@H](c1ccc(-c2ccc(S(C)(=O)=O)cc2)cc1)C(F)(F)F)C(=O)NC1(C#N)CC1 | inactive | –
18 | CCN(CC)CCCCNc1ncc2cc(-c3cc(OC)cc(OC)c3)c(NC(=O)NC(C)(C)C)nc2n1 | 16600 nM (active) | –
19 | CN1C(C(=O)Nc2ccccn2)=C(O)c2sc(Cl)cc2S1(=O)=O | inactive | –
20 | CS(=O)(=O)OCCCCOS(C)(=O)=O | inactive | –

Row | Structure (SMILES) | Potency | viability (% of control)
21 | OC(c1cc(C(F)(F)F)nc2c(C(F)(F)F)cccc12)C1CCCCN1 (stereo not given) | 18600 nM (active) | –
22 | Cc1ccc(O)c(C(CCN(C(C)C)C(C)C)c2ccccc2)c1 (stereo not given) | inactive | –
23 | COc1cc(OC)c(C(=O)CCCN2CCCC2)c(OC)c1 | inactive | –
24 | S=c1nc[nH]c2nc[nH]c12 | 1860 nM (active) | –
25 | CC#CCn1c(N2CCC[C@@H](N)C2)nc2c1c(=O)n(Cc1nc(C)c3ccccc3n1)c(=O)n2C | inactive | –
26 | CN[C@@H]1CN(c2ccc3c(=O)c(C(=O)O)cn(-c4nccs4)c3n2)C[C@@H]1OC | 1150 nM (active) | –
27 | O=C1NC(O)CCN1[C@@H]1O[C@H](CO)[C@H](O)[C@H]1O (stereo not given in full) | inactive | –
28 | CC[C@@H]1C(=O)N(C)c2cnc(Nc3ccc(C(=O)NC4CCN(C)CC4)cc3OC)nc2N1C1CCCC1 | 52.5 nM (active) | –
29 | O=C(Nc1cc(Cl)cc2c1[nH]c1cnccc12)c1cccnc1 | inactive | –
30 | C[C@](Cc1c[nH]c2ccccc12)(NC(=O)OC1C2CC3CC(C2)CC1C3)C(=O)NC[C@H](NC(=O)CCC(=O)O)c1ccccc1 (stereo not given in full) | inactive | –
31 | O=C(O)[C@@H](c1ccc(OCc2ccc3ccccc3n2)cc1)C1CCCC1 | inactive | –
32 | COc1ccc(C=Cc2cc(OC)c(OC)c(OC)c2)cc1NC(=O)[C@H](N)CO | 296 nM (active) | –
33 | C[C@@H](CN1CC(=O)NC(=O)C1)N1CC(=O)NC(=O)C1 | 18600 nM (active) | –
34 | C[C@@H](Oc1cc(-n2cnc3ccc(CN4CCN(C)CC4)cc32)sc1C(N)=O)c1ccccc1C(F)(F)F | 46.8 nM (active) | –
35 | C[C@@H]1C[C@H]2[C@@H]3CCC4=CC(=O)C=C[C@]4(C)[C@@]3(F)[C@@H](O)C[C@]2(C)[C@@]1(O)C(=O)CO | inactive | –
36 | CC1=C(C)C(=O)C(C(CCCCCC(=O)O)c2ccccc2)=C(C)C1=O (stereo not given) | inactive | –
37 | C[C@]12C=CC(=O)C=C1CC[C@@H]1[C@@H]2C(=O)C[C@@]2(C)[C@H]1CC[C@]2(O)C(=O)CO | inactive | –
38 | Cc1ccc(C(=O)Nc2cccc(C(F)(F)F)c2)cc1Nc1nc(-c2cccnc2)nc2c1cnn2C | 8330 nM (active) | –
39 | COc1cc([C@@H]2c3cc4c(cc3[C@H](O)[C@H]3COC(=O)[C@H]23)OCO4)cc(OC)c1OC | 37.2 nM (active) | –
40 | COc1ccc(-n2c(C)c([N+](=O)[O-])c3ccc(O)cc32)cc1 | inactive | –

Assay: BET inhibitor-based combinations targeting novel dependencies in MECOM-rearranged (r) AML: MV-4-11 cell line (AID 2202233); also: nearly all actives have a fitted effect of over 45% in size
Details: MV-4-11 AML viability, CellTiter-Glo luminescence, 48 h; series mostly up to 46 µM
Summary of the method: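 Cells were plated at 500 per well and exposed to each drug across an 11-point dose range for 48 hr at standard incubator conditions. Viability was read by CellTiter-Glo luminescence, and activity was expressed as AUC and per-cell-line Z-transformed AUC.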

Row | Structure (SMILES) | Potency
41 | COc1cc(NC(=O)c2ccc(-c3ccc(Cl)cc3)o2)cc(OC)c1 | inactive
42 | Cc1cn([C@@H]2C[C@@H](O)[C@H](CO)O2)c(=O)[nH]c1=O | inactive
43 | Nc1nc2c(c(=O)[nH]1)N(C=O)[C@H](CNc1ccc(C(=O)N[C@@H](CCC(=O)O)C(=O)O)cc1)CN2 | inactive
44 | OC[C@@H](O)[C@@H](O)[C@H](O)[C@@H](O)CO | inactive
45 | O=C(O)C(O)Cc1ccc(O)c(O)c1 (stereo not given) | inactive
46 | CNC(=O)Nc1ccc(-c2nc(N3CC4CCC(C3)O4)c3cnn(C4CCC5(CC4)OCCO5)c3n2)cc1 | 166 nM (active)
47 | Cc1cccc(-c2nn(C(=S)Nc3ccccc3)cc2-c2ccnc3ccccc23)n1 | inactive
48 | CC(C)(C)COc1ccc(-n2cc(C(=O)O)cn2)cc1C#N | inactive
49 | C1CCC(C(CC2CCCCN2)C2CCCCC2)CC1 (stereo not given) | 8330 nM (active)
50 | CC(C)C(C)C=CC(C)C1CCC2C3=CC=C4CC(O)CCC4(C)C3CCC21C (stereo not given) | inactive
51 | CO[C@@H]1[C@@H](OC(N)=O)[C@@H](O)[C@H](Oc2ccc3c(O)c(NC(=O)c4ccc(O)c(CC=C(C)C)c4)c(=O)oc3c2C)OC1(C)C | inactive
52 | CCN1CCN(CC(=O)Nc2ccc(-c3cccc4c(=O)cc(N5CCOCC5)oc34)c3sc4ccccc4c23)CC1 | 1440 nM (active)
53 | COc1cccc2c1C(=O)c1c(O)c3c(c(O)c1C2=O)C[C@@](O)(C(=O)CO)C[C@@H]3O[C@H]1C[C@H](N)[C@H](O)[C@H](C)O1 | 37.2 nM (active)
54 | Cn1cc(C2=C(c3c4n(c5ccccc35)CCC(CN)C4)C(=O)NC2=O)c2ccccc21 (stereo not given) | 4810 nM (active)
55 | COCCCN1CCC(NC(=O)c2cc(Cl)c(N)c3c2OCC3)CC1 | inactive
56 | c1ccc2c(-c3cnn4cc(-c5ccc(N6CCNCC6)cc5)cnc34)ccnc2c1 | 934 nM (active)
57 | CC(C)(F)C[C@H](N[C@@H](c1ccc(-c2ccc(S(C)(=O)=O)cc2)cc1)C(F)(F)F)C(=O)NC1(C#N)CC1 | 4680 nM (active)
58 | CCN(CC)CCCCNc1ncc2cc(-c3cc(OC)cc(OC)c3)c(NC(=O)NC(C)(C)C)nc2n1 | 11800 nM (active)
59 | CN1C(C(=O)Nc2ccccn2)=C(O)c2sc(Cl)cc2S1(=O)=O | inactive
60 | CS(=O)(=O)OCCCCOS(C)(=O)=O | inactive

Row | Structure (SMILES) | Potency
61 | OC(c1cc(C(F)(F)F)nc2c(C(F)(F)F)cccc12)C1CCCCN1 (stereo not given) | 20900 nM (active)
62 | Cc1ccc(O)c(C(CCN(C(C)C)C(C)C)c2ccccc2)c1 (stereo not given) | inactive
63 | COc1cc(OC)c(C(=O)CCCN2CCCC2)c(OC)c1 | inactive
64 | S=c1nc[nH]c2nc[nH]c12 | 417 nM (active)
65 | CC#CCn1c(N2CCC[C@@H](N)C2)nc2c1c(=O)n(Cc1nc(C)c3ccccc3n1)c(=O)n2C | inactive
66 | CN[C@@H]1CN(c2ccc3c(=O)c(C(=O)O)cn(-c4nccs4)c3n2)C[C@@H]1OC | 323 nM (active)
67 | O=C1NC(O)CCN1[C@@H]1O[C@H](CO)[C@H](O)[C@H]1O (stereo not given in full) | inactive
68 | CC[C@@H]1C(=O)N(C)c2cnc(Nc3ccc(C(=O)NC4CCN(C)CC4)cc3OC)nc2N1C1CCCC1 | 105 nM (active)
69 | O=C(Nc1cc(Cl)cc2c1[nH]c1cnccc12)c1cccnc1 | inactive
70 | C[C@](Cc1c[nH]c2ccccc12)(NC(=O)OC1C2CC3CC(C2)CC1C3)C(=O)NC[C@H](NC(=O)CCC(=O)O)c1ccccc1 (stereo not given in full) | inactive
71 | O=C(O)[C@@H](c1ccc(OCc2ccc3ccccc3n2)cc1)C1CCCC1 | 13200 nM (active)
72 | COc1ccc(C=Cc2cc(OC)c(OC)c(OC)c2)cc1NC(=O)[C@H](N)CO | 296 nM (active)
73 | C[C@@H](CN1CC(=O)NC(=O)C1)N1CC(=O)NC(=O)C1 | 14800 nM (active)
74 | C[C@@H](Oc1cc(-n2cnc3ccc(CN4CCN(C)CC4)cc32)sc1C(N)=O)c1ccccc1C(F)(F)F | 105 nM (active)
75 | C[C@@H]1C[C@H]2[C@@H]3CCC4=CC(=O)C=C[C@]4(C)[C@@]3(F)[C@@H](O)C[C@]2(C)[C@@]1(O)C(=O)CO | inactive
76 | CC1=C(C)C(=O)C(C(CCCCCC(=O)O)c2ccccc2)=C(C)C1=O (stereo not given) | inactive
77 | C[C@]12C=CC(=O)C=C1CC[C@@H]1[C@@H]2C(=O)C[C@@]2(C)[C@H]1CC[C@]2(O)C(=O)CO | inactive
78 | Cc1ccc(C(=O)Nc2cccc(C(F)(F)F)c2)cc1Nc1nc(-c2cccnc2)nc2c1cnn2C | 16600 nM (active)
79 | COc1cc([C@@H]2c3cc4c(cc3[C@H](O)[C@H]3COC(=O)[C@H]23)OCO4)cc(OC)c1OC | 41.7 nM (active)
80 | COc1ccc(-n2c(C)c([N+](=O)[O-])c3ccc(O)cc32)cc1 | 5250 nM (active)
